# Laboratory results reported in PubChem BioAssay (NCATS).
# Results filed as inconclusive are left out. A call without a number means that no potency is given here. Values without a mark were called inactive. Calls of active or inactive are those of the source. Calls follow the shape of the dose curve; as a rule, active = well fitted cell-killing curve with a large enough effect; inconclusive = small, poorly fitted or top-dose-only effect; inactive = flat fitted curve, though single readings scatter.
# Test: qHTS of pediatric cancer cell lines to identify multiple opportunities for drug repurposing: Primary screen for Rh18 cells (AID 1347102); also: nearly all actives have a fitted effect of over 65% in size
# Conditions: Rh18 rhabdomyosarcoma viability, CellTiter-Glo luminescence, 48 h; series mostly up to 46 µM
# Excerpt: Drug repurposing or repositioning has been offered as a strategy for drug development in oncology programs. This approach has special potential for childhood cancers and other rare or orphan diseases, where the expected return on new drug development has been a disincentive to pharmaceuticals.
# In this project we exploit the poly-pharmacology of drugs to discover new indications via phenotypic screening of a panel of 19 well-characterized cell lines derived from solid tumors seen in children and adolescents. The goal is to identify approved drugs with previously unrecognized anticancer properties that has the potential to reveal new mechanisms and biological processes involved in carcinogenesis or drug resistance. We employed a titration-based paradigm (quantitative high-throughput screening or qHTS), where all compounds were tested at multiple concentrations for their effect on cell viability. Concentration-response curves (CRCs) were derived directly from the primary screen, and both potency and efficacy values were used to identify compounds with robust bioactivity profiles. We screened the NIH Chemical Genomics Center (NCGC) Pharmaceutical Collection (NPC) and Mechanism Interrogation Plate (MIPE) small molecule collections of approved and investigational compounds against these cell lines; and measured metabolically active cells after 48 hours of compound treatment as a proxy for cell viability.
# Assay Submitter: Nathalia J. Martinez, National Center for Advancing Translational Sciences, National Institutes of Health, Rockville, MD, USA; email: natalia.martinez@nih.gov
# [1] Shen, M et al. Quantitative high-throughput phenotypic screening of pediatric cancer cell lines identifies multiple opportunities for drug repurposing. Oncotarget 2017 Dec 19;9(4):4758-4772. PMID 29435139.
# The cells were obtained from University of North Carolina (UNC), Pediatric Preclinical Testing Program (PPT), and Coriell Institute (CI).
# qHTS cell viability assay:
# Cells were assayed in growth media at a density of 500-1,000 cells/well. Five microliters of cells were dispensed into 1,536-well, white, solid-bottom, TC-treated plates (Greiner Bio One) using a multidrop dispenser and incubated at 37 degrees C, 5% CO2, under a humidified atmosphere for 5 hours. Twenty-three nanoliters of compounds and controls (neutral control DMSO or positive control bortezomib at final concentration of 2.3 µM) were subsequently transferred by Kalypsys pintool. For primary screens, the MIPE collection was tested at 11-point dilutions (final concentrations range from 0.78 nM to 46 µM) and the NPC collection at 8-point dilutions (final concentrations range from 0.59 nM to 46 µM). Compounds tested in follow-up screens were assayed at 11-point dilutions. Cells were incubated for 48 hours, followed by addition of 3 µL of CellTiter-Glo (Promega). After a 15 min incubation at room temperature, samples were analyzed for luminescence intensity using a ViewLux High-throughput CCD imager equipped with clear filters.
# Potency is read from the fitted curve at half-maximal effect.
Structure (SMILES),"activity change, negative = cytotoxic",Potency
O=c1[nH]c(=O)c2[nH]c(=O)[nH]c2[nH]1,4.04% [at 9.22 µM],–
CN1[C@@H]2CC(OC(=O)[C@H](CO)c3ccccc3)C[C@H]1[C@@H]1O[C@@H]12 (stereo not given in full),–,inactive
COc1ccc(Cl)cc1C(=O)NCCc1ccc(S(=O)(=O)NC(=O)NC2CCCCC2)cc1,–,inactive
CC(=O)OCC(=O)[C@@]1(O)CC[C@H]2[C@@H]3CCC4=CC(=O)CC[C@]4(C)[C@H]3C(=O)C[C@@]21C,–,inactive
CCN(CC)CCOC(=O)C1(C2CCCCC2)CCCCC1,–,inactive
Cc1cccc(Nc2cc(Cl)nc(SCC(=O)O)n2)c1C,–,inactive
O=C1NC(=O)[C@@]2(CCOc3ccc(F)cc32)N1,–,inactive
CCCCC/C(C=O)=C\c1ccccc1,–,inactive
Cc1cc(O)cc2c1O[C@](C)(CCC[C@H](C)CCC[C@H](C)CCCC(C)C)CC2,–,inactive
CCOC(=O)[C@H](CCc1ccccc1)N[C@@H](C)C(=O)N1C(=O)N(C)C[C@H]1C(=O)O,–,inactive
Cc1cc(CC(=O)O)n(C)c1C(=O)c1ccc(Cl)cc1,–,inactive
c1ccc2c(CC3=NCCN3)cccc2c1,–,inactive
O=C1O[C@H]([C@@H](O)CO)C(O)=C1O,–,inactive
NC(N)=NCCC[C@H](N)C(=O)O,15.1% [at 4.84 µM],–
CC/C=C(\C(=O)N[C@@H]1C(=O)N2C(C(=O)OCOC(=O)C(C)(C)C)=C(COC(N)=O)CS[C@H]12)c1csc(N)n1,–,inactive
COc1ccc2cc1Oc1cc3c(cc1OC)CC[N+](C)(C)[C@H]3Cc1ccc(cc1)Oc1c(OC)c(OC)cc3c1[C@@H](C2)[N+](C)(C)CC3,–,inactive
CN(C)CCOC(C)(c1ccccc1)c1ccccn1 (stereo not given),–,inactive
COC(=O)[C@H]1[C@H]2C[C@@H]3c4[nH]c5cc(OC)ccc5c4CCN3C[C@H]2C[C@@H](OC(=O)COc2ccc(OC)cc2)[C@@H]1OC,–,inactive
CC(=O)Oc1c(C)c(C)c2c(c1C)CC[C@@](C)(CCC[C@H](C)CCC[C@H](C)CCCC(C)C)O2,–,inactive
CC(C)(C)C(=O)NCCCC(=O)O,–,inactive

Structure (SMILES),"activity change, negative = cytotoxic",Potency
CC(=O)Oc1ccc(C2(c3ccc(OC(C)=O)cc3)C(=O)Nc3ccccc32)cc1,–,inactive
CC[N+](CC)(CC)CCOc1ccc(/C=C/c2ccccc2)cc1,–,7.5 µM (active)
Cc1ccc2nc(N)[nH]c(=O)c2c1Sc1ccncc1,–,inactive
C[C@@H]1CCN(C(=O)[C@H](CCCN=C(N)N)NS(=O)(=O)c2cccc3c2NC[C@H](C)C3)[C@@H](C(=O)O)C1,–,inactive
O=C(O)c1ccccc1-c1ccc(C(F)(F)F)cc1,–,inactive
c1ccc(CN(CC2=NCCN2)c2ccccc2)cc1,–,inactive
NC1CCN(c2cccc(Cl)n2)CC1,–,inactive
O=C(O)c1ccccc1O,–,inactive
C[C@H]1O[C@H](O[C@H]2[C@H](O)[C@@H](O)[C@@H](O[C@H]3[C@H](O)[C@@H](O)[C@H](O)O[C@@H]3CO)O[C@@H]2CO)[C@H](O)[C@@H](O)[C@@H]1N[C@H]1C=C(CO)[C@@H](O)[C@H](O)[C@H]1O,–,inactive
CCC(=O)Nc1ccc(O)cc1,–,inactive
Cc1c(Cl)cccc1Nc1ccccc1C(=O)O,–,inactive
CC1=C(CC(=O)O)c2cc(F)ccc2/C1=C\c1ccc(S(C)=O)cc1 (stereo not given),–,inactive
CN(C)CCCO[C@@H]1[C@H]2OC(C)(C)O[C@H]2O[C@@H]1C(O)CO (stereo not given in full),–,inactive
CCN(CC)CCNC(=O)c1cc(Cl)c(N)cc1OC,–,inactive
NCCNCCNCCN,–,inactive
C[C@](N)(Cc1ccc(O)cc1)C(=O)O,14.1% [at 4.84 µM],–
O=C(O)Cc1sc(-c2ccccc2)nc1-c1ccc(Cl)cc1,–,inactive
CCC(=O)c1ccc(O)cc1,–,inactive
Nc1nc2c(ncn2CCC(CO)CO)c(=O)[nH]1,–,inactive
O=C1c2c(O)cccc2Cc2cccc(O)c21,–,inactive
